Experiments:
Format in all cases: functional
Plasmodium falciparum [1] = test: GSK_TCMDC: Inhibition of Plasmodium falciparum 3D7 in whole red blood cells, using parasite LDH activity as an index of growth. Test compounds present at 2uM
Plasmodium falciparum [2] = test: GSK_TCMDC: Inhibition of Plasmodium falciparum Dd2 in whole red blood cells, using parasite LDH activity as an index of growth. Test compounds present at 2uM
HepG2 = test: GSK_TCMDC: Percent inhibition of human HepG2 cell line. Test compounds present at 10uM.

Row | Structure (SMILES) | Inhibition (Plasmodium falciparum [1]) [%] | Inhibition (Plasmodium falciparum [2]) [%] | Inhibition (HepG2) [%]
1 | CCn1c(-c2nonc2N)nc2c(-c3ccccc3)ncc(OCCCCNCCc3ncc[nH]3)c21.O=C(O)C(F)(F)F | 92 | 42 | 34
2 | Cc1cc(-c2ccc(S(=O)(=O)Nc3cc4c(cc3OC(C)C)CCN(C)CC4)cc2)ccc1Cl.Cl | 90 | 19 | 33
3 | O=C(/C=C/c1ccc(Cl)c(Cl)c1)NCCCCCN1CCCN(C(=O)Nc2cccc(F)c2)CC1 | 97 | 4 | 20
4 | Fc1ccc2[nH]c(-c3ccc(-c4ccc(CN5CCCCC5)cc4)s3)nc2c1.O=C(O)C(F)(F)F | 92 | 100 | 42
5 | Cc1cc(N[C@@H](Cc2ccccc2)C(=O)NCCc2ccccc2)nc(NCC2CCCCC2)n1.O=C(O)C(F)(F)F | 100 | 95 | 24
6 | Cc1ccccc1C1CCN(C2CCC(NC(=O)c3ccc(-c4cccs4)s3)CC2)CC1 (centres undefined) | 100 | 54 | 58
7 | Nc1c2ccccc2nc2ccc(Cl)cc12 | 100 | 100 | 55
8 | CC(C)(C)c1ccc2[nH]c(-c3ccc(C(=O)NCCCc4ccccc4)cc3)nc2c1 | 95 | 14 | 11
9 | COc1cccc(-c2cc3nc4c(c(NCCCn5ccnc5)n3n2)CCCC4)c1 | 100 | 66 | 10
10 | Cc1ncccc1-c1cccc2c(NC(=O)Nc3ccc4nccc(N5CCN(C)CC5)c4c3)cccc12.Cl | 100 | 96 | 19
11 | N#Cc1ccc(-c2ccc(C(=O)NC3CCN(CCN4CCC(c5cn(CCOC6CCCCO6)c6ccccc56)CC4)CC3)cc2)cc1 (centres undefined) | 99 | 86 | 48
12 | COc1ccc(C(=O)CCC(=O)N(CCSC(C)(C)C)Cc2ccc(-c3ccc(CNCCc4ccc(S(C)(=O)=O)cc4)cn3)cc2)cc1F.O=C(O)C(F)(F)F | 98 | 42 | 9
13 | CCCC(C)Nc1nc(C)cc(N[C@@H](Cc2ccccc2)C(=O)Nc2ccc(OC)cc2)n1.O=C(O)C(F)(F)F (some centres undefined) | 100 | 72 | 24
14 | Cc1cc(NC(=O)NCCN2CCC(NC(=O)c3ccc(F)cc3)CC2)c2ccccc2n1 | 99 | 76 | 0
15 | Cc1ccc(C(C)C)c(Oc2cnc(NC(CO)c3ccccc3)nc2N)c1 (centres undefined) | 95 | 0 | 27
16 | CCCC(C)Nc1nc(C)cc(N[C@@H](CC(C)C)C(=O)NC2CCCC2)n1.O=C(O)C(F)(F)F (some centres undefined) | 85 | 22 | 6
17 | CC(C)(C)C(=O)Nc1ccc(C(=O)Nc2cccc(-c3nc4ccccc4[nH]3)c2)cc1 | 96 | 62 | 56
18 | O=C(NCc1cccc(Br)c1)c1ccc(CNC2CCN(Cc3ccccc3)CC2)cc1.O=C(O)C(F)(F)F | 100 | 49 | 3
19 | COc1ccc(COc2cc(NCCCN)nc3ccccc23)cc1 | 100 | 5 | 3
20 | CC(C)COc1ccc(C(O)C(CN2CCCCC2)c2ccccc2)cc1 (centres undefined) | 93 | 89 | 11
21 | O=C(NC1CCN(CCN2CCC(c3cn(CCO)c4ccccc34)CC2)CC1)c1ccc(-c2ccc(C(F)(F)F)cc2)cc1 | 98 | 54 | 30
22 | Brc1ccc(Nc2nc3ccccc3nc2Nc2ccc(Br)cc2)cc1 | 100 | 100 | 18
23 | Cc1[nH]c2ccccc2c(=O)c1Br | 94 | 84 | 2
24 | Cl.NCc1ccc(Nc2nccc(Nc3ccc(-c4ccccc4)cc3)n2)cc1 | 100 | 98 | 47
25 | O=C(O)C(F)(F)F.c1ccc(CCNCc2ccc(-c3ccc(CNCc4ccc5c(c4)OCO5)cc3)nc2)cc1 | 94 | 67 | 24
26 | COc1ccc(C(C(=O)NC2CCN(C[C@H](O)c3ccnc4ccc(OC)cc34)CC2)N2CCN(Cc3ccccc3)CC2)cc1 (some centres undefined) | 100 | 72 | 18
27 | Cl.N=C(NCCc1ccccc1Cl)c1ccc2ccccc2c1 | 88 | 11 | 25
28 | CC(C)(C)c1ccc(NC(=O)N[C@@H]2CCN(c3ccnc4ccccc34)C2)cc1.Cl | 100 | 96 | 23

— ChEMBL document CHEMBL1157539, “Thousands of chemical starting points for antimalarial lead identification” (Nature, 2010)
